High-throughput results as filed in PubChem BioAssay.
The list is not random: actives were taken first. Their share in the collection is about 3%.
m-calpain inh = blocks pig calpain II enzyme activity | inhibition, % at 16 µM | AID 1236 | 220,000 compounds, 0.37% hits | purified calpain II, fluorogenic peptide substrate, 30 min;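 active = inhibition above about 50%, limit read from the data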
14-3-3 Bad PPI = disrupts binding of bovine 14-3-3 zeta to phospho-Bad peptide; P63103; TR-FRET 14-3-3zeta/Dy647-pBad peptide displacement, 1 h; inhibition, % at 21.7 µM; 220,000 compounds, 0.71% hits; AID 781;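 active = inhibition above about 70%, limit read from the data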;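 also: 0% = full 14-3-3 plus peptide FRET controls and 100% = background without 14-3-3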
Target sequence (P63103 whole entry, looked up): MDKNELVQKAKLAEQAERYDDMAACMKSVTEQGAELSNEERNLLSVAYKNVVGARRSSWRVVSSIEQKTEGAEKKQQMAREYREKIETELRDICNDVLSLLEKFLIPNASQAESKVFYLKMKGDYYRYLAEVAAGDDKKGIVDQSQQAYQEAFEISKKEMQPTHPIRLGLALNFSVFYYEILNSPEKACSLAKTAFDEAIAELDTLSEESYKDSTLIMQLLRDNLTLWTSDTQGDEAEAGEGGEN
TNF death inh = inhibitors of TNF-alpha induced necroptosis in Jurkat FADD-/- cells; 220,000 compounds, 0.068% hits; Jurkat FADD-/- TNF necroptosis rescue, ATP luminescence, 24 h; 0 = TNF only, 100 = no-TNF cells; activation (protection from cell death), % at 10 µM;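 active = activation, meaning protection from cell death, of at least 50% relative to plate controls; inactive = activation below 50%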;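 also: necroptosis triggered by 40 ng/mL TNF-alpha added together with compound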
zVAD death inh = blocks zVAD induced death of L929 cells. L929 zVAD necroptosis rescue, ATP luminescence, 24 h; with zVAD 60 µM. AID 1377. 220,000 compounds, 0.38% hits. viability rescue, % at 10 µM;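 active = activation, scaled between plate controls, above about 75%, limit read from the data; inactive = activation under that limit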;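 also: 0% = zVAD with DMSO and 100% = DMSO alone without zVAD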
Efa HMGR inh = blocks class II HMG-CoA reductase of Enterococcus faecalis; purified E. faecalis HMGR, NADPH absorbance 340 nm kinetic; 190,000 compounds, 0.41% hits; inhibition, % at 10 µM; AID 1066;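 active = inhibition above a set limit, the median over all tested compounds plus 3 SD, cut at about 9.5% in these data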;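 also: enzyme runs in reverse so mevalonate oxidation gives rising NADPH absorbance; 0% = complete reaction with DMSO and 100% = background rate lacking mevalonate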
ROMK mod = human ROMK K+ channel modulation, primary screen; P48048; Tet-inducible ROMK, thallium flux fluorescence; actives lie on both sides; B-score at 10 µM; 130,000 compounds, 2% hits; AID 1918;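 active = signal ratio slope over the read window, or its plate-corrected B-score, at least 3 SD from the plate mean, either direction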;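 also: B-score of the F/F0 ratio slope over 7 to 12 s after thallium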
ROMK hit retest = retested hit modulating human ROMK potassium channel; shares compounds with ROMK mod; ROMK thallium flux, fluorescence ratio; hits give low values; normalized thallium flux (F/F0 slope) at 10 µM; 3,000 compounds, 54% hits; AID 1917;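 active = Flux at 10 µM at least 3 SD below or above vehicle control mean in one or both replicates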
* hit, by the source's call; i = inactive; ? = inconclusive; . = not tested or not shown.

SMILES	m-calpain inh	14-3-3 Bad PPI	TNF death inh	zVAD death inh	Efa HMGR inh	ROMK mod	ROMK hit retest
COc1ccccc1C/C(N)=N/OC(=O)c1ccc2c(c1)OCO2	-5	-8	-1	8	6	-3.1*	0.072
O=C(CN1CCCC1)Nc1c2c(nc3ccccc13)N(Cc1ccccc1)CC2	-117	84*	2	-1	0	-3.1*	0.061*
CC(C)CCNC(=O)CN(Cc1ccc2c(c1)OCO2)C(=O)Cn1nnc(-c2cccs2)n1	14	7	1	1	-3	-3.1*	0.068*
COc1ccc(/C=C/c2nc3sc4c(c3c(=O)o2)CCC4)cc1	.	.	1	-1	.	.	.
Cc1ccc(OCC(=O)Nc2cccc(-c3nnc(-c4ccccc4)o3)c2)cc1	7	-10	-5	1	-1	.	0.079
CC(C)OCCCn1c(-c2ccc(Br)cc2)c[nH]c1=S	8	-8	-1	0	5	0.22	.
O=C1OCC2=C1C(c1ccc(F)cc1)CC(=O)N2c1ccccc1 (centres undefined)	28	-1	0	-1	-5	3.1*	0.084
Cc1ccc(OCC(O)Cn2c(=N)n(Cc3ccccc3)c3ccccc32)cc1 (centres undefined)	-6	5	-9	-3	-5	-4.6*	0.052*
O=C(Nc1nc2n(n1)C(c1ccccc1)C=C(c1ccccc1)N2)c1ccco1 (centres undefined)	-92	8	0	2	-3	.	0.066*
CCN(CC)CCCNC(=O)c1cc2c(-c3ccc(Cl)cc3)nn(C)c2s1	-432	7	-3	54	-2	.	0.059*
COc1ccc(C2=NOC(C(=O)NCc3cccs3)C2)cc1 (centres undefined)	-25	0	-6	1	-8	3.8*	0.084
CCCNC(=S)Nc1ccc2nc(-c3ccccn3)c(-c3ccccn3)nc2c1	-143	-5	-4	0	-1	.	.
O=C(N/N=C\c1c(O)ccc2ccccc12)c1ccc(S(=O)(=O)N2CCCCC2)cc1	-212	16	-7	70	-4	-3.8*	0.051*
O=C(CSc1nnnn1-c1cccc2ccccc12)NC(C(=O)O)(c1ccccc1)c1ccccc1	-49	-20	-1	1	1	0.39	.
COc1ccc(S(=O)(=O)NCCc2nnc3ccc(SCC(=O)Nc4nc(C)cs4)nn23)cc1	-5	6	6	1	1	0.41	.
CC(Nc1cc(N2CCNCC2)ccc1[N+](=O)[O-])c1ccccc1 (centres undefined)	18	-5	9	1	-4	-3.2*	0.053*
O=C(NCCc1c[nH]c2ccccc12)C(=O)NCC1OCCCN1S(=O)(=O)c1cc(F)ccc1F (centres undefined)	-22	-11	1	0	-3	-0.12	.
O=C(NCc1ccccc1)c1cc[n+](CC(=O)c2cccs2)cc1	-4	0	0	0	.	.	.
O=C(Nc1cccc(Cl)c1)N1CCN(c2ncccn2)CC1	1	0	2	0	-2	.	.
C=CCn1c2ccccc2c2nnc(SCN3C(=O)c4ccccc4C3=O)nc21	39	-5	-6	0	4	-0.26	.
O=C(Cc1cccc2ccccc12)NC(=S)Nc1cccc(C(=O)O)c1	18	6	0	0	0	0.14	.
COC(=O)COc1ccc(-c2ccccc2)cc1C=O	-10	0	0	2	-4	.	.
CC(C)C(c1nnnn1Cc1ccc(F)cc1)N1CCN(C2CCCCC2)CC1 (centres undefined)	-15	-4	0	1	0	-5*	0.061*
C#CCOc1nc2c(c(=O)n(C)c(=O)n2C)n1Cc1ccccc1	8	-4	0	0	.	-0.57	.
COC(=O)c1ccccc1-c1ccc(/C=N/Nc2nc(N3CCCC3)nc(N3CCCC3)n2)o1	-52	-5	0	1	.	.	?
O=C(NCc1cccnc1)C(=O)NCC(c1ccco1)N1CCN(c2ccc(F)cc2)CC1 (centres undefined)	-2	-15	1	-1	0	-0.19	.
O=C(O)CCCCCCC1C(=O)NC(=O)N1CCC(O)C1CCCCC1 (centres undefined)	-2	-7	-10	73	17*	4*	?
